Test results: PubChem BioAssay AID1508600 (Functional Genomics Laboratory (NCATS/FGL), 2020)
In all, about 53,000 sequences went through this assay and about 3,700 (7%) were called active.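 How the source made its calls: active means gene knockdowns whose robust z-score for IL-1 alpha signal is at least 2 or at most -2, so actives lie on both sides; inactive means the rest.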 Only a selection was taken, and actives are over-represented in it overall.

experiment: Components of the Cytosolic LPS Sensing Pathway: Gene Identification via Genome-wide siRNA Screen; details: RAW264.7 macrophages, IL-1a HTRF, actives lie on both sides, screened at 100 nM (by protocol), cells primed 5 h with Pam3CSK4 first
Text: Non-canonical inflammasome activation by cytosolic LPS is a critical component of the host response to Gram-negative bacterial infection, however we lack a comprehensive understanding of the cellular processes that control this pathway. Here we describe a genome-wide siRNA screen to identify genes regulating the mouse macrophage IL-1 alpha response to cytosolic LPS.
RAW264.7 cells were maintained in complete DMEM media, comprising DMEM with 4.5 g/L glucose, 10% FBS (Gemini Bio-Products, West Sacramento, CA), 2 mM Glutamine (Lonza) and 20 mM HEPES (Lonza), hereafter complete DMEM.
The RNAi screen was conducted in 384-well format using the Ambion Silencer Mouse Genome siRNA Library (#4391425), which consists of three unique, nonoverlapping, nonpooled siRNAs for each of 17,000 gene targets. siRNA reagents ([…]) were stamped into 384-well white flat-bottom microplates (Corning, 3570) using a Velocity11 VPrep liquid handling system (Agilent) integrated into a BioCel robotic platform (Agilent) in columns 1-22, leaving columns 23-24 empty for negative (Ambion, Negative control #1) and positive (mouse Casp4) controls, respectively. The median value of each plate's negative control column was used to normalize sample wells, and the positive control was used to assess transfection efficiency and assay performance.
Lipofectamine RNAiMAX Transfection Reagent ([…]; Invitrogen) was added in […] serum-free, antibiotic-free media to plate wells using a Thermo Scientific Matrix WellMate and Microplate Stacker. Plates were incubated for 45 min at room temperature to allow for the sufficient formation of siRNA-lipid complexes. Cells were seeded at a density of 1x10^4 cells per well in 20 microL media containing 20% (vol/vol) FBS without antibiotics. The final concentration of siRNA in each well was 100 nM. Cells were cultured for 48h at 37 degrees C in 5% CO2 before addition of […] of TLR ligand Pam3CSK4 for 5 hours. The medium was then removed, replaced with […] growth media and cell were transfected with […] of LipidA and TransIT-TKO (Mirus) for 24 hour. At the end of the LipidA treatment, […] of supernatant was transferred to a 384 Greiner Bio-one non-binding low volume plate and […] of IL-1a HTRF reagent (Cisbio, 62MIL1APEH) was added and incubated at room temperature overnight. The plates were read on an EnVision plate reader (PerkinElmer). Cell viability was measured by adding 20ul Cell Titer Glo to the original plate and running a luminescence read on the EnVision. The quantified IL-1a signal for each siRNA gene-targeted well was divided by the median of the negative control wells and multiplied by 100 to achieve a negative control normalized value for each well/siRNA. This normalized value was then used to generate a robust z-score by first taking the log of each value and then by subtracting the median and dividing by the […].

Sequence	z-score
CCUUUAUUUCUGUGAAUCUTT against Olfr1467	0.631 (inactive)
GCACAUUCAUAGGAGUACCTT against Vmn1r237	0.371 (inactive)
GCAUAUGGCACCACAUUGUTT against Psg25	0.0646 (inactive)
GCGUCAAAAUUAUCCGAAATT against Trnau1ap	0.124 (inactive)
GGCAAGAAAAAUCAGAUUGTT against Cyld	3 (active)
CCCACUGCCAAGUACAAUGTT against Dmwd	1.44 (inactive)
GGAAUGCAGAAAUGAAAAATT against Olfr1234	-0.909 (inactive)
CCCUGAAACAAUGAAUACATT against Serpini1	0.325 (inactive)
CCUAAGAACCCUGAUCCUATT against A030005L19Rik	1.08 (inactive)
GCUAUGUGGACGUGACCUATT against Chrnb4	-0.739 (inactive)
GCAAGCAGAGAUGUUACAUTT against Olfr1284	-0.975 (inactive)
GGCUGUUUUUGCCGGUAUCTT against Teddm3	1.58 (inactive)
CCUCCGGAGUAUAAACAAUTT against Nr1i3	0.21 (inactive)
GGAUGUUUGGACAAUCUAUTT against Itga4	0.634 (inactive)
GGAAGAAAUACUACAGCCATT against Ptpn12	-0.733 (inactive)
GGAUUAUCAGAAGUGUGUCTT against Mrps35	-0.117 (inactive)
GCUAUCUAGAGCCAAGAGCTT against Bahcc1	2.27 (active)
GGCAAGUCUAAAAUACAUUTT against St6galnac4	-0.439 (inactive)
GGGAAGUGGGAUUCCUAAGTT against Fam220a	0.218 (inactive)
GGUACUGAGGUGAGCCUCUTT against Myocd	-2.45 (active)
GGCAUGAGUGCAUUUGCUATT against Ifi203	-0.673 (inactive)
CGAUGACGAUGCCUAACCATT against Dgkeos	-2.34 (active)
GGGUUCAGAGGUCAUCAACTT against Lin37	-1.95 (inactive)

Sequence	z-score
GGAACUGAAAUUCAGUUGGTT against Azin1	0.218 (inactive)
GGUGGUUUUCAGCAAGUACTT against Pde9a	-0.514 (inactive)
GGCAAAAAAAACUGCUAUATT against Adgrg7	3.36 (active)
GCCGUGUUCAUGAAUAAACTT against Glce	-0.392 (inactive)
GUCUUUGGAAAUCUACUCATT against Olfr1189	-1.21 (inactive)
CGUUAGCAUCAGGUCAAGUTT against Zfp251	-0.323 (inactive)
GCACCAAAAUACACGAAAGTT against Ptpdc1	-1.11 (inactive)
GGAUGCAUGAGAAAUGUUATT against Tbc1d14	-0.0572 (inactive)
UGCUGGUAGACCUAGUAGCTT against Olfr1137	-2.1 (active)
CCUAACCACUACCUUAUACTT against H2-DMa	2.43 (active)
GGCCAAGAAGAGAAAAACATT against Ccne2	-1.54 (inactive)
GCACACAUCAAGAAACUUGTT against Mxi1	0.963 (inactive)
GGCCUAAGGCUGUGAAUGUTT against D2hgdh	-2.59 (active)
GGAAAGUCCUUCAUCAGCATT against Cep120	-2.91 (active)
CCCUCAAUCUAACAGUGCATT against Dsg1b	0.75 (inactive)
GGCAAACCGACAGACUUCUTT against Riok1	-0.033 (inactive)
GGAGAAGAUUUUCUGUAUCTT against Atp13a5	0.545 (inactive)
GCCAGUAUUAGCCUAGAUCTT against Vstm5	-1.65 (inactive)
GGACAAUUGGAAGAUUUGGTT against Ccdc88a	-1.23 (inactive)
GGCAAAGUGUCCCUCCGAATT against Skint7	2.06 (active)
CCUUUGAAUCCCAGGUUCATT against Lmo1	3.05 (active)
CCAAAAGCAUAUCAGUCGGTT against Olfr1122	1.48 (inactive)
GAGAUGGAAAGUGGUUUCUTT against Olfr1226	0.543 (inactive)

Sequence	z-score
GGACACUGUACAGAAGCUGTT against Asb18	-2.31 (active)
GGGAACUCAAAGAAGAGAGTT against Lysmd2	0.515 (inactive)
CGGAAUGAUCACGACCGAUTT against Nsrp1	0.133 (inactive)
GCUAGUUAAGAGGAGGCUGTT against Nob1	-0.252 (inactive)
CCAUGGUCAUCCCGAUGUUTT against Olfr1454	0.171 (inactive)
GGGCACACGUACCAACUAUTT against Mib2	-0.458 (inactive)
GGGAAAGGAUUCAAUUAAGTT against Lratd2	0.0415 (inactive)
GGGUGUCAACCCUUUAGAUTT against C130026I21Rik	0.685 (inactive)
GGACUCCUCCCAAGACGAATT against Avil	-0.118 (inactive)
GUGACACCUUUAUGGAGAGTT against Olfr1271	0.267 (inactive)
CCGGGUAGUCUUUUUGGUGTT against 9130019O22Rik	-1.72 (inactive)
GGGCAUCAUGAAACUAUGUTT against Kbtbd4	-2.59 (active)
GGCCUUCCUCUUCUGCUUATT against Csf3r	0.157 (inactive)
GGACCUGCCAAAAGUUGUGTT against Uqcrc1	-1.16 (inactive)
UCCAGAGGAUCCGCUGUGATT against Krt74	-0.632 (inactive)
GGCAGCCCUUUUGCUAAGATT against Neurod1	-0.0737 (inactive)
GGAAGAACCACCACAAACUTT against Cstdc2	-0.0281 (inactive)
GGUGUAUUGAGCUAAACAUTT against Rnft2	-0.344 (inactive)
CGUCAAAGGAGACAGCUUUTT against Rbm15b	1.56 (inactive)
CCAUAAAUCACUCAGUUUGTT against Adad1	0.222 (inactive)
CCAGCUGUGUAACACUACCTT against Gfi1	1.08 (inactive)
CCCAUCCAAGAUUUGAUUUTT against 2310002L09Rik	1.89 (inactive)
GAUUGUCACCACCUUAAGATT against Chchd5	-0.964 (inactive)
